Drawing on PubChem BioAssay (NCATS), this text covers Potency and activity (max response) for 14 molecules.

Structures are written as SMILES. Values joined by “and” are separate entries in the source; they are usually repeats but may differ in a detail not shown here. Identical values can stand only once. Records with an inconclusive call do not appear. Unmarked numbers belong to inactive results. Active and inactive are the calls of the source. Calls follow the shape of the dose curve; as a rule, active = well fitted curve in the direction sought with a large enough effect; inconclusive = small, poorly fitted or top-dose-only effect, or another doubt; inactive = no such curve, though single readings can be large; an effect the other way counts as inactive or inconclusive.

The nature of assay [1]: Viability qHTS for spleen associated tyrosine kinase inhibitor (SYKi) naive MV4-11 cells (AID 1963823). Also: nearly all actives have a fitted effect of over 40% in size. Particulars: MV4-11 AML viability, CellTiter-Glo luminescence, 72 h; series mostly up to 45 µM. In a few lines: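 SYK inhibitor-naive MV4-11 cells, 500 per well, exposed to compounds for 72 hr at 37 C, 5% CO2. Viability read as CellTiter-Glo luminescence after 10 min at room temperature.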
In general terms: In qHTS, concentration-response curves come from the screen itself.

Assay [2] in a line: Viability qHTS for spleen associated tyrosine kinase inhibitor (SYKi) drug resistant MV4-11 cells (AID 1963824). Also: nearly all actives have a fitted effect of over 35% in size. Particulars: SYKi-resistant MV4-11 viability, CellTiter-Glo, 72 h; series mostly up to 45 µM. In a few lines: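 SYK inhibitor-resistant MV4-11 AML cells, 500 per well, added to predispensed compounds and incubated 72 hr at 37 C, 5% CO2. Viability measured by CellTiter-Glo luminescence after 10 min at room temperature.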

The nature of assay [3]: Quantitative highthroughput screen to assess conditional lethalithy of NOMO1 cells grown in RPMI1640 with untreated serum (RPMI+s) (AID 1963876). Also: nearly all actives have a fitted effect of over 35% in size.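 As to Viability: 100% = DMSO wells and 0% = empty wells without cells.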 Conditions: NOMO1 AML cells in RPMI+serum, CellTiter-Glo viability, 48 h; series mostly up to 45.8 µM. In a few lines:
(§1)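 Each medium arm—HPLM with 10% dialyzed FBS, or RPMI1640 with 5 mM glucose and 10% untreated or dialyzed FBS—was screened against an 11-point, 3-fold compound titration for 48 h at 37 °C, with CellTiter-Glo luminescence as endpoint.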

Assay [4] can be described thus: Quantitative highthroughput screen to assess conditional lethalithy of NOMO1 cells grown in Human Plasma-Like Medium with dialyzed fetal bovine serum (HPLM+ds) (AID 1963878). Also: nearly all actives have a fitted effect of over 35% in size.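 As to Viability: 100% = DMSO wells and 0% = empty wells on each plate.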 Conditions: NOMO1 AML cells in HPLM+ds, CellTiter-Glo viability, 48 h; series mostly up to 45.8 µM. In a few lines: as §1
In general terms: Cellular ATP, detected with luciferase, serves as a proxy for viable cell number.

A short description of assay [5]: Quantitative highthroughput screen to assess conditional lethalithy of P12 Ichikawa cells grown in Human Plasma-Like Medium with dialyzed fetal bovine serum (HPLM+ds) (AID 1963879). Also: nearly all actives have a fitted effect of over 35% in size. Conditions: ATP luminescence, 48 h; Potency: viability; series mostly up to 45.8 µM. The procedure, abridged:
as §1

Assay [6] is described as follows: Quantitative highthroughput screen to assess conditional lethalithy of P12 Ichikawa cells grown in RPMI1640 with dialyzed fetal bovine serum (RPMI+ds) (AID 1963880). Also: nearly all actives have a fitted effect of over 35% in size.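 As to Viability: 100% = DMSO wells and 0% = empty wells on each plate.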 Conditions: ATP luminescence, 48 h; Potency: P12-Ichikawa viability; series mostly up to 45.8 µM. The procedure, abridged:
as §1

The nature of assay [7]: Quantitative highthroughput screen to assess conditional lethalithy of P12 Ichikawa cells grown in RPMI1640 with untreated serum (RPMI+s) (AID 1963881). Also: nearly all actives have a fitted effect of over 35% in size.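 As to Viability: 100% = DMSO wells and 0% = empty wells without cells.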 Conditions: ATP luminescence, 48 h; Potency: viability; series mostly up to 45.8 µM. In a few lines: as §1
Assay [8] in a line: Quantitative highthroughput screen to assess conditional lethalithy of SEM cells grown in Human Plasma-Like Medium with dialyzed fetal bovine serum (HPLM+ds) (AID 1963882). Also: nearly all actives have a fitted effect of over 35% in size. Particulars: SEM B-ALL cells in HPLM+ds, CellTiter-Glo viability, 48 h; series mostly up to 45.8 µM. The procedure, abridged:
as §1

Assay [9] can be described thus: Quantitative highthroughput screen to assess conditional lethalithy of SEM cells grown in RPMI1640 with unreated serum (RPMI+s) (AID 1963883). Also: nearly all actives have a fitted effect of over 35% in size.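 As to Viability: 100% = DMSO wells and 0% = empty wells without cells.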 Particulars: SEM B-ALL cells, CellTiter-Glo viability, 48 h; series mostly up to 45.8 µM. In a few lines: as §1
Assay [10] can be described thus: Quantitative highthroughput screen to assess conditional lethalithy of SEM cells grown in RPMI1640 with dialyzed fetal bovine serum (RPMI+ds) (AID 1963884). Also: nearly all actives have a fitted effect of over 35% in size.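 As to Viability: 100% = DMSO control wells and 0% = empty wells without cells.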 Conditions: SEM B-ALL cells, RPMI+dialyzed FBS, CellTiter-Glo viability, 48 h; series mostly up to 45.8 µM. In a few lines: as §1
A short description of assay [11]: Cellular viability qHTS for adrenocortical cancer (ACC) cell line SW-13 (AID 1963989). Also: nearly all actives have a fitted effect of over 65% in size.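 As to activity (max response): cells grown in serum-free medium with ITS supplement; % is scaled to controls: 0 for no effect and ±100 for the full control effect.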 Conditions: SW-13 ACC cells viability, CellTiter-Glo, 48 h; activity (max response): active compounds read low. In a few lines:
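Compound titrations (up to 46 uM final, in DMSO) were applied to SW-13 cells for 48 h at 37C/5% CO2. Reading used CellTiter-Glo after 20 min at room temperature; fitted curves yielded IC50 and efficacy.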

A short description of assay [12]: Quantitative highthroughput screen to assess conditional lethalithy of NOMO1 cells grown in RPMI1640 with dialyzed fetal bovine serum (RPMI+ds) (AID 1963877). Also: nearly all actives have a fitted effect of over 30% in size.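 As to Viability: 100% = DMSO control wells and 0% = empty wells.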 Conditions: NOMO1 in RPMI+dialyzed FBS viability, ATP luminescence, 48 h; series mostly up to 45.8 µM. In a few lines: as §1
The nature of assay [13]: Cellular viability qHTS for adrenocortical cancer (ACC) cell line NCI-H295R (AID 1963990). Also: nearly all actives have a fitted effect of over 60% in size. Conditions: CellTiter-Glo ATP luminescence, 48 h; series mostly up to 46.1 µM. In a few lines: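 Readout: CellTiter-Glo luminescence, 20 min RT. Exposure: 48 h, 37C/5% CO2. Cells: NCI-H295R, ITS-DMEM serum-free. Range: up to 46 uM. Analysis: 4PL fit, IC50 plus efficacy.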
Potency is read from the fitted curve at half-maximal effect.

With `CC(C)c1cc(C(C)C)c(CC(=O)NS(=O)(=O)Oc2c(C(C)C)cccc2C(C)C)c(C(C)C)c1`, the results for the Potency in assay [1] and in [2] were 11.6 µM (active) and 4.68 µM (active), respectively. Further, the Potency result in assay [3], in assay [4], in assay [5], in [6], in assay [7] and in [8] was “inactive” in each case. The Potency result in assay [9] and in assay [10] was “inactive” throughout. In addition, the activity (max response) in [11] was -25.2%.
With `CC[C@@H]1C(=O)N(C)c2cnc(Nc3ccc(C(=O)NC4CCC(N5CCN(CC6CC6)CC5)CC4)cc3OC)nc2N1C(C)C` (stereo partly drawn), the Potency in assay [1] was 0.0206 µM (active); in assay [2], 23.1 nM (active) and 9.2 nM (active) and 16.6 nM (active); in [3], 0.0935 µM (active); in [12] it was 74.3 nM (active); in [5], 33.2 nM (active); in assay [7], 0.0743 µM (active). Further, the Potency was 29.6 nM (active) in assay [8]; 83.3 nM (active) in assay [9]; 59 nM (active) in [10]; 0.0501 µM (active) in assay [11]; 1.41 µM (active) in assay [13].
As to `CNCc1ccc(-c2[nH]c3cc(F)cc4c3c2CCNC4=O)cc1`, the Potency in assay [1] is 13 µM (active) and 16.6 µM (active); in assay [2], 20.6 µM (active) and 14.8 µM (active). In addition, the Potency entry in assay [3], in [12], in [5], in [7], in assay [8] and in assay [10] was “inactive” throughout. In assay [13], the Potency result is “inactive”.
For the molecule `CCCCN(CCCC)CCC(O)c1cc2c(Cl)cc(Cl)cc2c2cc(C(F)(F)F)ccc12` (stereo not drawn), the Potency in assay [1] is 10.6 µM (active); in assay [2], 8.41 µM (active); in assay [7], 13.2 µM (active); in [13], 5.8 µM (active). For the same molecule, the Potency result in assay [3], in assay [12], in assay [5], in [6] and in assay [8] was “inactive” throughout.
Take `C=CC(=O)Nc1cc2c(Nc3ccc(F)c(Cl)c3)ncnc2cc1C#CC(C)(C)N1CCN(C)CC1`: the Potency in assay [1] is 0.59 µM (active); in assay [2], 0.517 µM (active); in [3], 9.35 µM (active); in assay [4], 5.26 µM (active); in [5] it was 5260 nM (active); in assay [6], 5.26 µM (active). Further, the Potency is 5.9 µM (active) in [7]; 2960 nM (active) in assay [8]; 2960 nM (active) in assay [9]; 3320 nM (active) in [10]; 3.16 µM (active) in [11].
`C[C@@H]1COC(Nc2ccc3ncnc(Nc4ccc(OCc5nccs5)c(Cl)c4)c3c2)=N1`: the Potency in assay [1] was 4.11 µM (active); in assay [2] it was 2.91 µM (active); in assay [6], 18.7 µM (active); in [11], 15.8 µM (active); in assay [13], 28.2 µM (active). Moreover, the Potency result in assay [3] and in [12] was “inactive” throughout.
As to `O=C(c1ccc(F)cc1)C1CCN(CCn2c(=O)[nH]c3ccccc3c2=O)CC1`, the Potency result in [1], in [3], in [4], in assay [5], in assay [6] and in [7] was “inactive” each time. The Potency entry in assay [8], in assay [9], in [10] and in assay [13] was “inactive” in each case. Besides, in [2], the Potency is 16.8 µM (active). Besides, the activity (max response) in [11] is -13.7%.
Consider `CCC(C)n1ncn(-c2ccc(N3CCN(c4ccc(OC[C@H]5CO[C@](Cn6cncn6)(c6ccc(Cl)cc6Cl)O5)cc4)CC3)cc2)c1=O` (stereo partly drawn), for which the Potency in assay [1] was 2.88 µM (active); in assay [2] it was 1.59 µM (active). Besides, the Potency entry in assay [3], in [12], in assay [5], in assay [6], in assay [7] and in assay [9] was “inactive” in each case. Further, in assay [13], the Potency entry was “inactive”. The activity (max response) in assay [11] was -10.2% and 8.84%.
Take `Cc1cc2c(s1)Nc1ccccc1N=C2N1CCN(C)CC1`: the Potency is 20.6 µM (active) in assay [1] and 23.1 µM (active) in assay [2]. In addition, the Potency entry in assay [3], in assay [12], in [5], in assay [6], in [7] and in assay [8] was “inactive” each time. Further, the Potency entry in assay [10] and in assay [13] was “inactive” each time. Moreover, in assay [11], the activity (max response) is -7.86%.
Consider `Cc1ccccc1N1C(=O)c2cc(S(N)(=O)=O)c(Cl)cc2NC1C` (stereo not drawn), for which the Potency entry in [1], in assay [2], in assay [3], in [4], in assay [5] and in assay [6] was “inactive” throughout. For the same molecule, the Potency entry in [7], in [8], in [9], in assay [10] and in assay [13] was “inactive” in each case. Besides, in assay [11], the activity (max response) is 17.3%.
Consider `CN(C)c1ccc(C2Nc3ccc4ccccc4c3C3=C2C(=O)CC(C)(C)C3)cc1Br` (stereo not drawn), for which the Potency entry in [1], in assay [3], in assay [4], in [5], in assay [7] and in assay [8] was “inactive” in each case. For the same molecule, the Potency result in assay [9], in assay [10] and in [13] was “inactive” in each case. The Potency in [2] is 14.8 µM (active). Further, in assay [11], the activity (max response) is -5.19%.
As to `COc1ccc([C@@H]2CNC(=O)C2)cc1OC1CCCC1`, the Potency entry in [1], in assay [2], in assay [3], in assay [4], in assay [5] and in assay [6] was “inactive” throughout. Further, the Potency result in [7], in [9], in assay [10] and in assay [13] was “inactive” in each case. The activity (max response) in assay [11] is -15.2%.
`CN(C)CCC=C1c2ccccc2C=Cc2ccccc21`: the Potency is 18.6 µM (active) in assay [1], 14.8 µM (active) in assay [2], 20.9 µM (active) in assay [3] and 18.7 µM (active) in assay [4]. In addition, the Potency entry in assay [5], in assay [6] and in assay [10] was “inactive” throughout.
`CCC(C)(C)C(=O)O[C@H]1C[C@@H](C)C=C2C=C[C@H](C)[C@H](CC[C@@H]3C[C@@H](O)CC(=O)O3)[C@H]21`: the Potency was 8.41 µM (active) and 9.34 µM (active) in [1]; 2.99 µM (active) and 3.72 µM (active) in assay [2]; 20.9 µM (active) in assay [3]; 18.7 µM (active) in assay [4]; 14.8 µM (active) in assay [7]. For the same molecule, the activity (max response) in assay [11] was -9.24% and -17.2%.
